Test results reported in PubChem BioAssay (Tox21).
Where “and” joins values, the source holds several entries; their conditions need not be identical. Identical values can stand only once. Calls of active or inactive are those of the source. Unless noted, calls follow the shape of the dose curve; as a rule, active = well fitted curve in the direction sought with a large enough effect in the repeat runs; inconclusive = weak or mixed curves; inactive = no such curve, though single readings can be large; an effect the other way counts as inactive or inconclusive.

Key:
[1] = qHTS assay to identify small molecule antagonists of the thyroid receptor (TR) signaling pathway - cell viability counter screen (AID 743064); also: nearly all actives have a fitted effect of over 50% in size; also: potency is read from the fitted curve at half-maximal effect
Outline: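 In-well cytotoxicity read by CellTiter-Fluor (30 min, 37 C) following 23.5 h exposure of GH3 cells bearing a TRE-luciferase sensor. Compounds were added alongside 1 nM (final) T3 to drive TR transactivation.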

[2] = qHTS assay to identify small molecule antagonists of the thyroid receptor (TR) signaling pathway (AID 743065); also: nearly all actives have a fitted effect of over 55% in size; also: potency is read from the fitted curve at half-maximal effect
Outline: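 GH3.TRE-Luc rat pituitary cells carrying two TR response elements driving luciferase were plated for 4 h, given compound plus 1 nM T3 (final), and incubated 23.5 h at 37 C. ONE-Glo luminescence measured reporter inhibition; CellTiter-Fluor fluorescence tracked cytotoxicity.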

[3] = tested on: thyroid hormone receptor (rat, GH3 cells); assay: qHTS assay to identify small molecule agonists of the thyroid receptor (TR) signaling pathway (AID 743066; calls by dose curve; also: potency is read from the fitted curve at half-maximal effect)
[4] = molecular target: Estrogen receptor (Homo sapiens) (UniProt P03372); assay: qHTS assay to identify small molecule agonists of the estrogen receptor alpha (ER-alpha) signaling pathway (AID 743075; calls by dose curve; also: potency is read from the fitted curve at half-maximal effect); details: HEK293 ER-alpha-UAS-bla, beta-lactamase FRET ratio, 18 h; activation: at 70.1 µM (top of the series)
Aromatase (Homo sapiens) = Aromatase (Homo sapiens) (UniProt P11511); assay: qHTS assay to identify aromatase inhibitors (AID 743083); also: nearly all actives have a fitted effect of over 55% in size; also: potency is read from the fitted curve at half-maximal effect
[5] = molecular target: Aryl hydrocarbon receptor (Homo sapiens) (UniProt P35869); assay: qHTS assay to identify small molecule that activate the aryl hydrocarbon receptor (AhR) signaling pathway (AID 743085); also: nearly all actives have a fitted effect of over 15% in size; also: potency is read from the fitted curve at half-maximal effect;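 as to activation: HG2L7.5c1 human HepG2 liver cells with stably integrated DRE-driven firefly reporter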
Outline: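 Luminescence (ONE-Glo) from a dioxin-responsive-element luciferase reporter in HG2L7.5c1 HepG2 cells after 24 hr compound exposure at 37C; viability measured by CellTiter-Fluor fluorescence beforehand.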

[6] = molecular target: Peroxisome proliferator-activated receptor gamma (Homo sapiens) (UniProt P37231); assay: qHTS assay to identify small molecule antagonists of the peroxisome proliferator-activated receptor gamma (PPARg) signaling pathway (AID 743191; calls by dose curve; also: nearly all actives have a fitted effect of over 30% in size; also: potency is read from the fitted curve at half-maximal effect)
Outline: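 GeneBLAzer PPARg UAS-bla HEK293H cells carrying a UAS-driven beta-lactamase reporter were plated at 3000 cells/well, preincubated 5 h at 37C, then given compound for 17 h at 37C; LiveBLAzer B/G FRET substrate was read after 1 h at room temperature.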

[7] = qHTS assay for small molecule agonists of the antioxidant response element (ARE) signaling pathway - cell viability counter screen (AID 743203; calls by dose curve; also: nearly all actives have a fitted effect of over 55% in size; also: potency is read from the fitted curve at half-maximal effect)
Outline: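 Compounds in DMSO were pinned onto ARE-bla HepG2 cells plated 5 hrs earlier at 2,000 cells/well. Sixteen hours later at 37C/5% CO2, CellTiter-Glo was added and luminescence measured after 30 min at room temperature.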

[8] = qHTS assay for small molecule activators of the heat shock response signaling pathway - cell viability counter screen (AID 743209); also: nearly all actives have a fitted effect of over 50% in size; also: potency is read from the fitted curve at half-maximal effect
Outline: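 Counter screen for cytotoxicity in HeLa HSE-bla reporter cells. Treatment was 5 h at 37 C; viability was detected by luminescent ATP assay (CellTiter-Glo) in the same wells as the beta-lactamase read.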

[9] = qHTS assay to identify small molecule antagonists of the peroxisome proliferator-activated receptor gamma (PPARg) signaling pathway - cell viability counter screen (AID 743194); also: nearly all actives have a fitted effect of over 55% in size; also: potency is read from the fitted curve at half-maximal effect
Outline: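 PPARg-UAS-bla HEK293H cells were plated, rested 5 h at 37 C, then treated with compounds plus rosiglitazone (50 nM final) for 17 h at 37 C; viability was then read by CellTiter-Glo luminescence after 30 min at room temperature.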

[10] = qHTS assay for small molecule activators of the heat shock response signaling pathway (AID 743210; active = well fitted activation curve with a large enough effect in the signal ratio in the repeat runs, with a control signal flat, not every such curve was filed as active; inconclusive = weak or mixed curves; the % refers to the signal ratio)
Outline: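 HSE-bla HeLa cells (beta-lactamase reporter under heat shock response elements) were exposed to compounds for 5 h at 37 C, then loaded with LiveBLAzer B/G FRET substrate for 2.5 h at room temperature before fluorescence reading.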

[11] = qHTS assay to identify small molecule antagonists of the estrogen receptor alpha (ER-alpha) signaling pathway - cell viability counter screen (AID 743074; calls by dose curve; also: nearly all actives have a fitted effect of over 45% in size; also: potency is read from the fitted curve at half-maximal effect)
[12] = qHTS assay to identify aromatase inhibitors - cell viability counter screen (AID 743084); also: potency is read from the fitted curve at half-maximal effect
[13] = qHTS assay to identify small molecule that activate the aryl hydrocarbon receptor (AhR) signaling pathway - cell viability counter screen (AID 743086); also: nearly all actives have a fitted effect of over 45% in size; also: potency is read from the fitted curve at half-maximal effect
Outline: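 HepG2-AhR-luc (HG2L7.5c1) cells, 4000/well, were preincubated 5 h at 37C, exposed to compound in qHTS format for 24 hr at 37C, then given CellTiter-Fluor for 30 min; viability was read as fluorescence in the reporter wells.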

[14] = qHTS assay to identify small molecule antagonists of the estrogen receptor alpha (ER-alpha) signaling pathway using the BG1 cell line - cell viability counter screen (AID 743081);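 also: compound given together with 17beta-estradiol as the ER stimulus; nearly all actives have a fitted effect of over 45% in size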; also: potency is read from the fitted curve at half-maximal effect
[15] = molecular target: Peroxisome proliferator-activated receptor gamma (Homo sapiens) (UniProt P37231); assay: qHTS assay to identify small molecule agonists of the peroxisome proliferator-activated receptor gamma (PPARg) signaling pathway (AID 743094; active = well fitted activation curve with a large enough effect in the signal ratio in the repeat runs, not every such curve was filed as active; inconclusive = weak or mixed curves, or effect the other way; inactive = no such curve, though single readings can be large or run the other way; the % refers to the signal ratio)
Outline: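 Following 5 h plating at 37C, PPARg-bla HEK293H cells receive compound or DMSO for 17 h; fluorescence intensity is recorded after LiveBLAzer B/G loading for 1 h at room temperature.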

[16] = molecular target: Estrogen receptor (Homo sapiens) (UniProt P03372); assay: qHTS assay to identify small molecule antagonists of the estrogen receptor alpha (ER-alpha) signaling pathway (AID 743069; active = well fitted curve in the direction sought with a large enough effect in the signal ratio in the repeat runs, not every such curve was filed as active; inconclusive = weak or mixed curves, or effect the other way; inactive = no such curve, though single readings can be large or run the other way; the % refers to the signal ratio; also: potency is read from the fitted curve at half-maximal effect)
Outline: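 HEK293 cells stably carrying an ER-alpha-UAS-bla beta-lactamase reporter were pre-cultured overnight in 2% charcoal-stripped FBS medium. Test compounds in DMSO were added together with 17beta-estradiol for 18 hr at 37C. Read-out was fluorescence after 2 hr with LiveBLAzer B/G FRET substrate at room temperature.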

[17] = qHTS assay to identify small molecule antagonists of the estrogen receptor alpha (ER-alpha) signaling pathway using the BG1 cell line (AID 743080; calls by dose curve;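 also: BG1 cells stimulated with 17beta-estradiol alongside compound; potency is read from the fitted curve at half-maximal effect; nearly all actives have a fitted effect of over 25% in size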)
Outline: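 Quantitative HTS on the Tox21 10K library: BG1 cells with endogenous ER-alpha and ERE-luciferase reporter, 17beta-estradiol stimulation, 21.5 h compound exposure, luminescence endpoint with parallel fluorescence cytotoxicity counter-read.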

Estrogen receptor (Homo sapiens), sequence (P03372 whole entry, looked up): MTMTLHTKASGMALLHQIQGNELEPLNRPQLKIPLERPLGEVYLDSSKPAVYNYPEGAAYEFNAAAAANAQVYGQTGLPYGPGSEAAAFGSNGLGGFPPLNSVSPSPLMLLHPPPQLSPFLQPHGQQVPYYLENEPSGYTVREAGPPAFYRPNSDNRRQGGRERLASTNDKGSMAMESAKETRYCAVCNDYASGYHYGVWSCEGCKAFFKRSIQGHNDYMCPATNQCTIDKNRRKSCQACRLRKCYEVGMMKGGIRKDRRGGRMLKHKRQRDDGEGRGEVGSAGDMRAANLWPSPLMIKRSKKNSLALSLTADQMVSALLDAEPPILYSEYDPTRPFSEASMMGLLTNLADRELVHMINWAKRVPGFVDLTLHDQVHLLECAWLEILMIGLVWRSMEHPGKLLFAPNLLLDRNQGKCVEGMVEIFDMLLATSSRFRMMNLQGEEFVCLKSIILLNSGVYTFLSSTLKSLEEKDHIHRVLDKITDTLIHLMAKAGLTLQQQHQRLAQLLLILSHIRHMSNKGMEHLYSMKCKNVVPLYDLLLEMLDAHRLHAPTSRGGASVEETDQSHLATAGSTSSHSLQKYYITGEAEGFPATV
Aromatase (Homo sapiens), sequence (P11511 whole entry, looked up): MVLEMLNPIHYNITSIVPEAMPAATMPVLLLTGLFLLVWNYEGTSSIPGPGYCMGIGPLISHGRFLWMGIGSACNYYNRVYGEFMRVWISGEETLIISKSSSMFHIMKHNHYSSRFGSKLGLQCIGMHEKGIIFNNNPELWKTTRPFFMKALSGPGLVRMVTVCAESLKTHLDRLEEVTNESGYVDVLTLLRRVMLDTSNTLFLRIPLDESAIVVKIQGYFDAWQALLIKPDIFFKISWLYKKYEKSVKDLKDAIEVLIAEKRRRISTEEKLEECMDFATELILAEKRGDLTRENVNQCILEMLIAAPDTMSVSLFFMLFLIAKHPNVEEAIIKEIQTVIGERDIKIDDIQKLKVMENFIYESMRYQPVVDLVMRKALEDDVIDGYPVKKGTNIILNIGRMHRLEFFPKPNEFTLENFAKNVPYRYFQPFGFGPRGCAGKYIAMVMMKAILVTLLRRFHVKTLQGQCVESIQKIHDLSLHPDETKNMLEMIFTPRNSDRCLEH
Peroxisome proliferator-activated receptor gamma (Homo sapiens), sequence (P37231 whole entry, looked up): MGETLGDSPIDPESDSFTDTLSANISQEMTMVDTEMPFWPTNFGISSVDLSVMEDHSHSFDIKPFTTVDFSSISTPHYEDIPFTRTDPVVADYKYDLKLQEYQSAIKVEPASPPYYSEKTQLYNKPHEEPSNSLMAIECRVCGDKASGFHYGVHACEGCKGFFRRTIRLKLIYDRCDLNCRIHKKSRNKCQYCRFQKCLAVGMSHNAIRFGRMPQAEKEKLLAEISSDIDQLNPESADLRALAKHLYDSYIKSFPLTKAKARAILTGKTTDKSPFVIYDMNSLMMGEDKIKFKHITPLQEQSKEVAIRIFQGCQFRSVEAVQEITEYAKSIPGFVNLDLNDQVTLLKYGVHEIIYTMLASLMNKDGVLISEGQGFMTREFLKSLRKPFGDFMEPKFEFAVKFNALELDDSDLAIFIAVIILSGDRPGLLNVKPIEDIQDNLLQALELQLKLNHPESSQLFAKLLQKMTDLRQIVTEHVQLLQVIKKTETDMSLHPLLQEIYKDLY
Aryl hydrocarbon receptor (Homo sapiens), sequence (P35869 whole entry, looked up): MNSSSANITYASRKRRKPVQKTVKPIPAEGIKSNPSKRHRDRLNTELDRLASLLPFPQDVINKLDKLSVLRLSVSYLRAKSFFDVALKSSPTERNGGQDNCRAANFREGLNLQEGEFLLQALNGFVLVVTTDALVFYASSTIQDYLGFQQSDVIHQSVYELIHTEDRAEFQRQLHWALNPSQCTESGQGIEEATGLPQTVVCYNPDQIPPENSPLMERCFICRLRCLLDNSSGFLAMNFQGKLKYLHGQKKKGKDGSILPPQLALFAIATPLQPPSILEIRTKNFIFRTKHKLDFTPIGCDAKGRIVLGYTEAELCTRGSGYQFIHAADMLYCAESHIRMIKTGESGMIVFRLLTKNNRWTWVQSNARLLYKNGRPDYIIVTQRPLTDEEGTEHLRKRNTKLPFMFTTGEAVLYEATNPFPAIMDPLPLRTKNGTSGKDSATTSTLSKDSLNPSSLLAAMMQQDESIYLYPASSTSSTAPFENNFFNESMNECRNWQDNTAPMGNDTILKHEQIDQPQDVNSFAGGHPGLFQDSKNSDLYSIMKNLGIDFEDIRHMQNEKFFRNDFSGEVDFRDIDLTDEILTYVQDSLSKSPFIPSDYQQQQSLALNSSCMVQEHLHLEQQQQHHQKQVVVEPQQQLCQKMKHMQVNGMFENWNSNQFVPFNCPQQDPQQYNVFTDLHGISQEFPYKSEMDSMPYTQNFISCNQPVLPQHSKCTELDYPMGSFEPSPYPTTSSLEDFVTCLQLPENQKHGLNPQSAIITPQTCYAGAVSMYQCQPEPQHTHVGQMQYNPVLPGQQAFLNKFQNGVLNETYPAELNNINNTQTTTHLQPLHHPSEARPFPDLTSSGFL

| Compound | Potency [1] | Potency [2] | Potency [3] | Potency [4] | Potency (Aromatase (Homo sapiens)) | Potency [5] | Potency [6] | Potency [7] | Potency [8] | Potency [9] | Potency [10] | Potency [11] | Potency [12] | Potency [13] | Potency [14] | Potency [15] | Potency [16] | Potency [17] |
| --- | --- | --- | --- | --- | --- | --- | --- | --- | --- | --- | --- | --- | --- | --- | --- | --- | --- | --- |
| OCc1c[nH]c2ccccc12 | 62.9 µM (active) | 54.5 µM (active) | inactive | 4.36 µM [fluorescent] (active) | 33.4 µM (active) | 5.14 µM (active) | 12.3 µM (active) | inactive | inactive | – | – | – | – | – | – | – | – | – |
| O=c1cc(-c2ccc(O)cc2)oc2cc(O)cc(O)c12 | 55.2 µM (active) | 61.9 µM (active) and 30.6 µM (active) | inactive | – | – | – | 21.9 µM (active) | inactive | 12.3 µM (active) | inactive | inactive | – | – | – | – | – | – | – |
| CC(C)(C)CC(C)(C)c1ccc(O)c(Cc2ccc(Cl)cc2Cl)c1 | 6.68 µM (active) | 6.68 µM (active) | 2.11 µM (active) | – | inactive | – | – | 13.3 µM (active) | 23.7 µM (active) | – | – | 23.9 µM (active) | inactive | inactive | – | – | – | – |
| CCCCCCCC/C=C/CCCCCCCC1=NCCN1CCO | 21.7 µM (active) | 21.7 µM (active) | inactive | – | 48.6 µM (active) | – | – | 24.3 µM (active) | 19.5 µM (active) | 43.6 µM (active) | – | – | 48.6 µM (active) | inactive | – | – | – | – |
| COc1cc(-c2ccc(N=C=O)c(OC)c2)ccc1N=C=O | inactive | inactive | inactive | – | inactive | – | – | – | inactive | inactive | inactive | inactive | inactive | inactive | inactive | inactive | – | – |
| CCc1cc(Cc2cc(CC)cc(C(C)(C)C)c2O)c(O)c(C(C)(C)C)c1 | 7.7 µM (active) | 6.11 µM (active) | inactive | – | 30.6 µM (active) | inactive | – | 21.7 µM (active) | 5.49 µM (active) | 6.92 µM (active) | – | 15.5 µM (active) | 61.1 µM (active) | inactive | 68.6 µM (active) | – | – | – |
| C=CC(=O)OCCn1c(=O)n(CCOC(=O)C=C)c(=O)n(CCOC(=O)C=C)c1=O | 5.45 µM (active) | 4.86 µM (active) | inactive | – | 13.7 µM (active) | inactive | – | 54.5 µM (active) | 13.8 µM (active) | 13.8 µM (active) | – | – | 13.7 µM (active) | 38.6 µM (active) | 54.5 µM (active) | – | – | – |
| CC/C(=C(\c1ccc(O)cc1)c1ccc(OCCN(C)C)cc1)c1ccccc1 | 5.46 µM (active) | 12.2 µM (active) | inactive | – | 0.0217 µM (active) | inactive | – | – | 27.6 µM (active) | 17.4 µM (active) | – | 39 µM (active) | 48.7 µM (active) | 54.6 µM (active) | 68.7 µM (active) | – | – | – |
| Cc1cc(O)c(Cl)c(C)c1Cl | 17.2 µM (active) | 24.3 µM (active) | inactive | inactive | 48.6 µM (active) | inactive | – | 30.6 µM (active) | 38.9 µM (active) | – | – | – | 61.1 µM (active) | – | inactive | inactive | – | – |
| COc1cccc2c1C(=O)c1c(O)c3c(c(O)c1C2=O)C[C@@](O)(C(=O)CO)C[C@@H]3O[C@H]1C[C@H](N)[C@H](O[C@@H]2CCCCO2)[C@H](C)O1 | 1.68 µM (active) | 0.841 µM (active) | – | 4.25 µM [activator] (active) | inactive | – | – | – | – | – | inactive | inactive | 13.3 µM (active) | 6.68 µM (active) | 9.44 µM (active) | – | – | – |
| CCc1cc(Cc2cc(CC)c(N)c(CC)c2)cc(CC)c1N | 68.6 µM (active) | 48.6 µM (active) | – | inactive | – | – | 38.9 µM (active) | 54.5 µM (active) | – | – | – | – | inactive | inactive | inactive | – | 38.9 µM [inconclusive] (active) | 61.1 µM (active) |
| Cc1[nH]cnc1C[C@H]1CCc2c(C)c3ccccc3n2C1=O | 13.3 µM (active) | 23.7 µM (active) and 13.3 µM (active) | – | – | inactive | – | – | 53.1 µM (active) | inactive | 19 µM (active) | – | inactive | inactive | inactive | inactive | – | – | – |
| OC1(c2ccc(Cl)c(C(F)(F)F)c2)CCN(CCCC(c2ccc(F)cc2)c2ccc(F)cc2)CC1 | 5.96 µM (active) | 5.96 µM (active) | – | – | 7.5 µM (active) | inactive | – | 5.96 µM (active) | 7.5 µM (active) | 8.41 µM (active) | – | 26.8 µM (active) | 7.5 µM (active) | 21.1 µM (active) | inactive | – | – | – |
| C[C@@H](NCCCc1cccc(C(F)(F)F)c1)c1cccc2ccccc12 | 7.5 µM (active) | 8.41 µM (active) | – | – | 13.3 µM (active) | inactive | – | 29.8 µM (active) | – | 26.6 µM (active) | – | 23.9 µM (active) | 21.1 µM (active) | 29.8 µM (active) | – | – | – | – |
| CNCc1cc(F)ccc1Oc1ccc(Cl)c(Cl)c1 | 30.6 µM (active) | 30.6 µM (active) | – | inactive | – | inactive | inactive | 61.1 µM (active) | inactive | inactive | inactive | inactive | inactive | – | inactive | inactive | – | – |
| CC1(C)CCC(C)(C)c2cc(C(=O)Nc3ccc(C(=O)O)cc3)ccc21 | 68.6 µM (active) | 48.6 µM (active) | – | inactive | inactive | inactive | inactive | inactive | – | inactive | – | inactive | – | – | inactive | – | – | 0.0043 µM (active) |
